In PubChem BioAssay AID906 (National Center for Advancing Translational Sciences (NCATS), 2007) one finds max response and Potency data, which are given here for five compounds.

Some of the results follow. Results filed as inconclusive are left out. The source made the active and inactive calls. Calls follow the shape of the dose curve; as a rule, active = well fitted inhibition curve with a large enough effect; inconclusive = small, poorly fitted or top-dose-only effect, or another doubt; inactive = no such curve, though single readings can be large or run the other way.

The test can be described thus: Cell Viability - CRE-beta lactamase CHO cell - 40 hr assay. Conditions: CRE-bla CHO viability, ATP luminescence; max response: hits give low values. From the text: NIH Chemical Genomics Center [NCGC] NIH Molecular Libraries Screening Centers Network [MLSCN] National Institutes of Environmental Health Sciences [NIEHS] National Toxicology Program [NTP] MLSCN Grant: 1X01MH079867-01 Assay Provider: Marshall W. Nirenberg, U.S. National Heart, Lung and Blood Institute NCGC Assay Overview: We have developed a 1536-well cell-based assay for quantitative high throughput screening (qHTS) against a number of cell lines to determine in vitro cytotoxicity of small molecules. This particular assay uses CRE-bla CHO cell line from Invitrogen.
NCGC Assay Protocol Summary: The CellTiter-Glo luminescent cell viability assay (Promega) is a homogeneous method to measure the number of viable cells in culture. The end point readout of this assay is based on quantitation of intracellular ATP, an indicator of metabolic activity, using the luciferase reaction. Luciferase catalyzes the oxidation of beetle Luciferin to oxyluciferin and light in the presence of ATP. The luminescent signal is proportional to amount of ATP present. Using the CellTiter-Glo luminescent cell viability assay, the amount of cellular ATP was measured in the CRE-bla CHO cell line with complete culture medium following compound treatment for 40 hours. The assay was performed in opaque white Kalypsys 1536-well plates. In the screen, tamoxifen was used as positive control. The selected compounds were measured for their ability to cause acute toxicity in the cell line, as reflected by a decrease in intracellular ATP levels, in a concentration-dependent manner. Data were normalized to the controls for basal activity (DMSO only) and 100% inhibition (100 uM tamoxifen). AC50 values were determined from concentration-response data modeled with the standard Hill equation. NCGC Assay Protocol Summary 1. Reagent; 5 uL; 2000 CHO cells/well 2. Time; overnight; 37 °C incubation 3. Compounds; 23 nL; 5.9 nM to 46 uM 4. Controls; 23 nL; Tamoxifen 4.5 nM to 92 uM 5. Time; 40 hr; 37 °C incubation 6. Reagent; 5 uL; CellTiter Glo reagent 7. Time; 20 min; Room Temperature 8. Detection; Luminescence; Viewlux plate reader Keywords: cell viability, cytotoxicity, CHO cell line, luminescence, MLSMR, MLSCN, NIH Roadmap, qHTS, NCGC
For `Cc1nc(SCC(=O)Nc2cc(C)on2)c2c3c(sc2n1)CCCC3`, the max response is -15.8% (inactive).
For `Cc1nn(-c2ccccc2)c2sc(C(=O)N(Cc3ccco3)C(C)C(=O)NC(C)(C)C)cc12` (stereo not given), the Potency is 12.6 µM (active).
In the case of `CCc1nc(Nc2ccc3nccnc3c2)c2oc3ccccc3c2n1`, the max response was -16.6% (inactive).
For `CC1CCc2sc3nc(N4CCN(CCO)CC4)n4ncnc4c3c2C1` (stereo not given), the max response was -25.1% (inactive).
As to `COc1ccc(CCNC(=O)CSc2nc(C)nc3c2oc2ccccc23)cc1OC`, the max response is -16.6% (inactive).
